Compound activity as filed in PubChem.
Cruzain inh noDet: blocks cruzain activity in detergent-free assay. P25779. purified cruzain, Z-FR-AMC fluorescence, no detergent. Potency, µM, usual class: inhibitors. 200,000 compounds, 2.3% hits. AID 1476; note: nearly all actives have a fitted effect of over 40% in size
Target sequence (P25779 123-467 limits assumed): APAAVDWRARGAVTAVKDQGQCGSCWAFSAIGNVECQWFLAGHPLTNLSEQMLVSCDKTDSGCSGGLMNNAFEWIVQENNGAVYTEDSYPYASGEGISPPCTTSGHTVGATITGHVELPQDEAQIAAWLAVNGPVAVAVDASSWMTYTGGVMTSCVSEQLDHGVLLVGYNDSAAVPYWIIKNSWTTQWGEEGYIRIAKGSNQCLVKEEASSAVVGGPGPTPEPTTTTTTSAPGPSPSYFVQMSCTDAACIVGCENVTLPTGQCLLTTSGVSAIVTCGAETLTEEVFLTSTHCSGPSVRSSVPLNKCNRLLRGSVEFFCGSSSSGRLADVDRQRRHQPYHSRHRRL
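Purified cruzain at 1.5 nM, pre-incubated 15 min with compound at room temperature in 100 mM sodium acetate pH 5.5, 5 mM DTT, 0.00005% Triton X-100. Reaction started with 2 uM Z-FR-AMC; AMC fluorescence increase over 60 s gives rate.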
Cruzain Triton: blocks cruzain activity in presence of Triton detergent. P25779. purified cruzain, Z-FR-AMC fluorescence, 0.01% Triton. Potency, µM, hits mostly inhibitors. 200,000 compounds, 0.43% hits; note: nearly all actives have a fitted effect of over 40% in size
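Cruzain (1.5 nM) preincubated 15 min at RT with compound in 100 mM sodium acetate pH 5.5, 5 mM DTT, 0.01% Triton X-100. Reaction started with 2 uM Z-FR-AMC; AMC fluorescence (ex 360/em 450 nm) change over 60 s gave rate.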
A number is an active result; i = inactive; ? = inconclusive; ! = not active in a repeat. The list is not random: actives were taken first. Their share in the collection is about 2.4%. Calls come from the whole dose curve; as a rule, active = well fitted curve in the direction sought with a large enough effect; inconclusive = small, poorly fitted or top-dose-only effect, or another doubt; inactive = no such curve, though single readings can be large; an effect the other way counts as inactive or inconclusive.

SMILES	Cruzain inh noDet	Cruzain Triton
Nc1nc(-c2ccco2)c(-c2ccco2)s1	i	i
O=C(Cn1cc(S(=O)(=O)N2CCN(c3ccccc3F)CC2)c2ccccc2c1=O)Nc1ccc(F)cc1Cl	?	i
COc1ccc(CCNS(=O)(=O)c2ccc(S(=O)(=O)N3CCCC3)cc2)cc1OC	i	i
CC(C)(C)NC(=O)COC(=O)CNC(=O)c1cc(Cl)cc([N+](=O)[O-])c1	20µM	25µM
CCOC(=O)c1c(-c2ccccc2Cl)csc1NC(=O)c1cc(S(=O)(=O)N2CCOCC2)ccc1C	25.1µM	i
O=C(NCc1ccco1)c1cccc(NC(=O)c2ccccc2)c1	i	i
CCCCCC(=O)Nc1nc(C)c(-c2csc(Nc3cc(Cl)ccc3OC)n2)s1	3.16µM	i
O=C(NC(=S)Nc1nc(-c2ccccc2)cs1)c1cccs1	?	i
CCc1cccc(N2C(=O)CS(=O)(=O)C23C(=O)N(Cc2ccc(F)cc2)c2ccc(C)cc23)c1 (stereo not given)	?	i
COc1cc(Cl)c(C)cc1NC(c1ccccc1)c1nnc(-c2ccccc2Cl)o1 (stereo not given)	15.8µM	i
COc1ccccc1NS(=O)(=O)c1cc(NC(=O)Nc2ccccc2)ccc1N1CCCCC1	3.16µM	i
C=CCn1c(C)cc(C(=O)COc2ncnc3sccc23)c1C	i	i
COc1ccc(C(=O)N/N=C/c2ccc(OC)c(CN3CCCc4ccccc43)c2)cc1	16µM	i
CCN(c1ccccc1)S(=O)(=O)c1ccc(Cl)c(NC(=O)COC(=O)c2cccc(OC)c2O)c1	?	i
O=C(Oc1ccccc1Cl)c1cc(-c2ccc3c(c2)OCCO3)on1	i	i
COc1ccc(C2/C=C\CC(NC(=O)OCC3c4ccccc4-c4ccccc43)CC(=O)N2Cc2ccccc2F)cc1 (stereo not given)	13µM	i
CSCCC(NC(=O)C12CC3CC(CC(C3)C1)C2)C(=O)OCC(=O)c1ccc(C)cc1 (stereo not given)	i	i
O=C(c1ccc(COc2ccc(F)cc2)o1)n1cccn1	12.6µM	15.8µM
O=C(O)c1ccccc1NS(=O)(=O)c1cccc2cccnc12	i	i
Cc1cccc(C2=NN(c3ccccc3)[C@H](CO)[C@H]2c2ccc(F)cc2)c1	?	i
COc1ccc(Cl)cc1NC(=O)Cn1nnc2sc3c(c2c1=O)CCC(C(C)(C)C)C3 (stereo not given)	i	i
O=C1[C@@H]2Cc3c([nH]c4ccccc34)[C@@H](c3ccccc3)N2C(=O)[C@@H]2Cc3c([nH]c4ccccc34)[C@@H](c3ccccc3)N12	10µM	i
Cc1ccc(NC(=O)c2ccc(OC(=O)CCN3C(=O)c4ccccc4C3=O)cc2)cc1	?	i
CCc1ccc(NC(=O)c2cc(-c3ccc(OC)cc3)on2)cc1	13µM	i
Clc1cccc(-n2ncc3c(NCCCc4ccccc4)ncnc32)c1	i	i
SMILES	Cruzain inh noDet	Cruzain Triton
CC(=O)Nc1ccc(C(=O)OCc2ccc(Cl)c(Cl)c2)cc1	i	i
COc1cccc(N2CC(C(=O)Nc3nnc(SCC(=O)c4ccccc4)s3)CC2=O)c1 (stereo not given)	i	i
COCCCNC(=O)C(Cc1ccccc1)NS(=O)(=O)c1ccc2c(c1)c(=O)n(C)c(=O)n2C (stereo not given)	i	i
CCc1ccc(C2CC(=O)Nc3c2c(C)nn3-c2nc(C)cc(C)n2)cc1 (stereo not given)	?	i
COc1cccc(-c2csc(N3CCN(Cc4ccccc4)CC3)n2)c1	i	i
Cc1cc(C(=O)N/N=C/c2ccc(Cl)c([N+](=O)[O-])c2)c(C)n1-c1ccc(F)cc1	7.9µM	i
C=C(C)CSc1nc(-c2ccccc2)cc(-c2ccc(OC)cc2)c1C#N	i	i
O=C(CNC(=O)c1ccccc1)NCC(=O)OCC(=O)c1ccc([N+](=O)[O-])cc1	i	i
COc1ccccc1-c1cc(=O)c2cccc(OC)c2o1	i	i
CC(=O)Nc1ccc2nc(NC(=O)CS(=O)(=O)c3ccc(C)cc3)sc2c1	i	i
C=CCn1c(SCc2nc3sc4c(c3c(=O)[nH]2)CCCC4)nc2ccccc2c1=O	13µM	i
COc1cc(-c2cccs2)cc(=O)c2c(C)oc(C)c12	20µM	i
CCCCc1sc(-c2c(C#N)c(N)nc3c2CCCCC3)cc1[N+](=O)[O-]	i	i
O=C1OC(C(=O)O)Cc2ccccc21 (stereo not given)	i	i
O=C(Nc1ccccc1F)c1ccco1	i	i
COc1ccc(Nc2nnc(SCC(=O)Nc3cc(C)on3)s2)cc1	i	i
CCn1c2ccccc2c2cc(NC(=O)CSc3nnc(-c4cccc(F)c4)o3)ccc21	?	i
COc1cc(/C(C)=N\NC(N)=S)cc(OC)c1OC	1.3µM	5µM
COc1cc2ccccc2cc1C(=O)Nc1ccc(Cl)c(-c2nc3ccccc3o2)c1	3.2µM	i
COc1ccc(CCNC(=O)c2ccc3c(c2)c(C)c(C)n3Cc2ccccc2)c(OC)c1OC	?	i
O=[N+]([O-])c1cc(C(F)(F)F)cc([N+](=O)[O-])c1NN=C1CCCCC1	i	i
COC(=O)c1c(-c2cccs2)csc1NC(=O)COc1ccc(C(C)(C)C)cc1	25µM	i
CCc1ccc(NC(=O)N(Cc2ccco2)C(C)c2cccs2)cc1 (stereo not given)	i	i
Cc1ccc(NS(=O)(=O)c2cc([N+](=O)[O-])ccc2NNC(=S)Nc2cc(C)ccc2C)c(C)c1	?	i
CCc1cccc(NC(=O)C(Cc2ccccc2)NS(=O)(=O)c2ccc3c(c2)c(=O)n(C)c(=O)n3C)c1 (stereo not given)	i	i
SMILES	Cruzain inh noDet	Cruzain Triton
O=C(O)CC1S/C(=N/N=C/C=C/c2ccccc2)NC1=O (stereo not given)	i	i
COc1ccc2nc(-c3ccco3)c(-c3ccco3)nc2c1	3.98µM	11.2µM
Cc1nn(C(C)C(=O)N2CCN(c3ccc(F)cc3)CC2)c(=O)c2c1sc1ccccc12 (stereo not given)	i	i
COc1ccc(C(=O)Nc2ccc(OC)c(OC)c2)cc1	i	i
CCOc1ccccc1NC(=O)Nc1ccc(Cl)cc1	i	i
CC(C)(C)c1ccc(-c2nnc(SCC(=O)c3ccc4c(c3)OCCO4)o2)cc1	i	i
COc1ccc(-c2noc(-c3ccc(NC4CCCCC4)c([N+](=O)[O-])c3)n2)cc1OC	i	i
CC(C)=NNc1nc(-c2ccccc2)cs1	i	i
COc1ccccc1C1C=C(c2ccccc2)Nc2nnnn21 (stereo not given)	i	i
CCCc1ccc(OCC(=O)Nc2sc3c(c2C(=O)OCC)CCC(C(C)(C)C)C3)cc1 (stereo not given)	i	i
O=S(=O)(c1ccc(Cl)cc1)N1CCN(c2nc(-c3cccs3)nc3ccccc23)CC1	10µM	i
COc1cc(/C=C(\C#N)c2nc3ccccc3[nH]2)ccc1OC(=O)c1ccco1	i	i
O=[n+]1c2c(n([O-])c3cc(Cl)ccc31)CCCC2	i	i
CSCC[C@H](NC(=O)c1cccc([N+](=O)[O-])c1C)c1nc2ccccc2[nH]1	i	14.1µM
O=C(On1c(-c2ccccc2)nc2ccccc2c1=O)c1ccco1	?	28.2µM
Nc1ccc(-c2nc3c(Cl)c(N)ccc3[nH]2)cc1	31.6µM	?
Clc1ccc(OCCSCc2nc3ccccc3[nH]2)cc1	25.1µM	?
O=C(Nc1nnc(CCS(=O)(=O)c2ccc3ccccc3c2)s1)c1ccc([N+](=O)[O-])cc1	13µM	i
Cc1cc(C)c(Cn2c3ccccc3c3cnn(CC(=O)NCCC4=CCCCC4)c(=O)c32)c(C)c1	i	i
COC(=O)C1=C(C)N=c2s/c(=C/c3cccs3)c(=O)n2C1c1cccs1 (stereo not given)	i	i
Cc1ccc(C(=O)NC(NC(=S)Nc2ccc(S(N)(=O)=O)cc2)C(Cl)(Cl)Cl)cc1 (stereo not given)	i	i
Cc1cccc(NC(=O)Cn2c(=O)n(Cc3ccc(C(=O)NCc4ccc5c(c4)OCO5)cc3)c(=O)c3ccccc32)c1	3.98µM	i
Cn1c(CCNC(=O)c2ccccc2)nc2ccccc21	i	11µM
